Values joined by “and” are separate entries in the source; they are usually repeats but may differ in a detail not shown here. Equal entries are not always repeated. The whole screen tested about 5,500 compounds, of which about 2,000 (36%) were called active. Roughly 18% stayed inconclusive and do not appear here. Rule as the data show it: active = normalized growth mostly below about 0.91 (no sharp cut-off); inconclusive = no clear call, values can overlap the other calls; inactive = mostly above about 0.92. This is one part of the list.
Experiment: chemical genetic growth profiling, strain panel (AID 1159580);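 also: tested at 20 µM; growth read once vehicle control cultures reached saturation at 30 °C; 1 = growth at the plate median or of vehicle wells; lower values mean less growth of the strain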
Details: S. cerevisiae deletion strains, growth OD

Measured: normalized growth

CC1(C)S[C@@H]2[C@H](NC(=O)COc3ccccc3)C(=O)N2[C@H]1C(=O)O
inactive: locus YAL013W, strain DEP1, hits give low values 1 | locus YAL021C, strain ccr4, hits give low values 1.01 | locus YAL026C, strain drs2, hits give low values 1 | locus YAL030W, strain snc1, hits give low values 0.989 | locus YBL061C, strain skt5, hits give low values 0.985 | locus YBR009C, strain hhf1, hits give low values 1.01 | locus YBR021W, strain FUR4, hits give low values 1.02 | locus YBR023C, strain chs3, hits give low values 0.996 | locus YBR171W, strain sec66, hits give low values 0.969 | locus YBR229C, strain ROT2, hits give low values 1 | locus YBR231C, strain swc5, hits give low values 0.975 | locus YBR279W, strain paf1, hits give low values 0.999 | locus YCL011C, strain gbp2, hits give low values 1 | locus YCL016C, strain dcc1, hits give low values 1.02 | locus YCL029C, strain bik1, hits give low values 1.04 | locus YCL069W, strain vba3, hits give low values 0.993 | locus YCR088W, strain abp1, hits give low values 0.997 | locus YDL005C, strain med2, hits give low values 0.994 | locus YDL035C, strain GPR1, hits give low values 1.01 | locus YDL040C, strain nat1, hits give low values 0.993 | locus YDL074C, strain BRE1, hits give low values 1.01 | locus YDL101C, strain DUN1, hits give low values 1.01 | locus YDL134C, strain PPH21, hits give low values 1.01 | locus YDL185W, strain tfp1, hits give low values 1.01 | locus YDL192W, strain arf1, hits give low values 1.03 | locus YDR001C, strain nth1, hits give low values 0.99 | locus YDR069C, strain doa4, hits give low values 0.98 | locus YDR101C, strain arx1, hits give low values 1.02 | locus YDR137W, strain rgp1, hits give low values 0.975 | locus YDR150W, strain NUM1, hits give low values 0.999 | locus YDR159W, strain sac3, hits give low values 1 | locus YDR162C, strain NBP2, hits give low values 1.01 | locus YDR195W, strain ref2 0.955 | locus YDR297W, strain sur2, hits give low values 0.991 | locus YDR318W, strain mcm21, hits give low values 1.02 | locus YDR334W, strain swr1, hits give low values 0.993 | locus YDR335W, strain msn5, hits give low values 0.986 | locus YDR388W, hits give low values 1.02 | locus YDR392W, strain spt3, hits give low values 1.03 | locus YDR502C, strain sam2, hits give low values 1.03 | locus YEL003W, strain gim4, hits give low values 0.997 | locus YEL037C, strain rad23, hits give low values 0.992 | locus YEL061C, strain CIN8 (second series), hits give low values 0.986 | locus YEL061C, strain CIN8, hits give low values 1 | locus YER015W, strain faa2, hits give low values 0.999 | locus YER016W, strain bim1, hits give low values 1 | locus YER110C, hits give low values 1.02 | locus YER111C, strain swi4, hits give low values 0.99 | locus YER155C, strain BEM2 (second series), hits give low values 0.977 | locus YER155C, strain BEM2, hits give low values 0.999 | locus YER167W, strain BCK2, hits give low values 1 | locus YFR010W, strain ubp6, hits give low values 0.98 | locus YGL078C, strain dbp3, hits give low values 1.02 | locus YGL086W, strain mad1, hits give low values 1.01 | locus YGL167C, strain pmr1, hits give low values 0.996 | locus YGL173C, strain kem1, hits give low values 0.991 | locus YGL227W, strain vid30, hits give low values 0.984 | locus YGL240W, strain doc1, hits give low values 0.976 | locus YGL248W, strain PDE1, hits give low values 1.01 | locus YGL253W, strain hxk2, hits give low values 0.998 | locus YGR078C, strain PAC10, hits give low values 1.01 | locus YGR135W, strain pre9, hits give low values 1.02 | locus YGR229C, strain SMI1, hits give low values 1.01 | locus YGR252W, strain gcn5, hits give low values 1.02 | locus YHR013C, strain ard1, hits give low values 1 | locus YHR027C, strain rpn1, hits give low values 1.01 | locus YHR030C, strain SLT2, hits give low values 1.01 and 0.967 | locus YHR079C, strain IRE1 (second series), hits give low values 1.02 | locus YHR079C, strain IRE1, hits give low values 0.98 | locus YHR094C, strain hxt1, hits give low values 1.02 | locus YHR129C, strain ARP1, hits give low values 1 | locus YHR142W, strain chs7, hits give low values 1.01 | locus YHR200W, strain rpn10, hits give low values 1.02 | locus YIL066C, strain RNR3, hits give low values 1.01 | locus YIL073C, strain SPO22, hits give low values 1.07 | locus YIL125W, strain kgd1, hits give low values 1.02 | locus YIR030C, strain dcg1, hits give low values 1.03 | locus YJL092W, strain hpr5, hits give low values 0.976 | locus YJL095W, strain BCK1 (second series), hits give low values 0.99 | locus YJL095W, strain BCK1, hits give low values 1.01 and 0.99 | locus YJL115W, strain asf1, hits give low values 0.988 | locus YJL129C, strain trk1, hits give low values 0.955 | locus YJL134W, strain LCB3, hits give low values 1 | locus YJL154C, strain vps35, hits give low values 0.988 | locus YJL164C, strain tpk1, hits give low values 1.02 | locus YJL166W, strain qcr8, hits give low values 0.953 | locus YJL168C, strain set2, hits give low values 1.02 | locus YJL187C, strain SWE1 (second series), hits give low values 1.01 | locus YJL187C, strain SWE1, hits give low values 0.997 | locus YJR043C, strain POL32, hits give low values 1.01 | locus YJR066W, strain TOR1, hits give low values 0.92
